From PubChem BioAssay AID449739 (Vanderbilt High Throughput Screening Facility, 2010)
Hit rate of the full screen: of about 100,000 compounds, about 4,200 (4.2%) were called active.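 How the source made its calls: active means single-dose well whose peak fluorescence ratio is a statistical outlier from its plate by either plate-standardised score or position-corrected B-score; inactive means the rest.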 Only a selection was taken, and actives are over-represented in it overall.

The molecules below were run against Voltage-dependent T-type calcium channel subunit alpha-1H (Homo sapiens) (UniProt O95180) (assay: Cav3.2 calcium influx blockers – cell-based, Fluo-4 calcium fluorescence, FDSS, MLSMR library, primary screen (AID 449739)). Conditions: Cav3.2-expressing cells, at 10 µM, hits give low values.
Sequence of Voltage-dependent T-type calcium channel subunit alpha-1H (Homo sapiens) (O95180 whole entry, looked up): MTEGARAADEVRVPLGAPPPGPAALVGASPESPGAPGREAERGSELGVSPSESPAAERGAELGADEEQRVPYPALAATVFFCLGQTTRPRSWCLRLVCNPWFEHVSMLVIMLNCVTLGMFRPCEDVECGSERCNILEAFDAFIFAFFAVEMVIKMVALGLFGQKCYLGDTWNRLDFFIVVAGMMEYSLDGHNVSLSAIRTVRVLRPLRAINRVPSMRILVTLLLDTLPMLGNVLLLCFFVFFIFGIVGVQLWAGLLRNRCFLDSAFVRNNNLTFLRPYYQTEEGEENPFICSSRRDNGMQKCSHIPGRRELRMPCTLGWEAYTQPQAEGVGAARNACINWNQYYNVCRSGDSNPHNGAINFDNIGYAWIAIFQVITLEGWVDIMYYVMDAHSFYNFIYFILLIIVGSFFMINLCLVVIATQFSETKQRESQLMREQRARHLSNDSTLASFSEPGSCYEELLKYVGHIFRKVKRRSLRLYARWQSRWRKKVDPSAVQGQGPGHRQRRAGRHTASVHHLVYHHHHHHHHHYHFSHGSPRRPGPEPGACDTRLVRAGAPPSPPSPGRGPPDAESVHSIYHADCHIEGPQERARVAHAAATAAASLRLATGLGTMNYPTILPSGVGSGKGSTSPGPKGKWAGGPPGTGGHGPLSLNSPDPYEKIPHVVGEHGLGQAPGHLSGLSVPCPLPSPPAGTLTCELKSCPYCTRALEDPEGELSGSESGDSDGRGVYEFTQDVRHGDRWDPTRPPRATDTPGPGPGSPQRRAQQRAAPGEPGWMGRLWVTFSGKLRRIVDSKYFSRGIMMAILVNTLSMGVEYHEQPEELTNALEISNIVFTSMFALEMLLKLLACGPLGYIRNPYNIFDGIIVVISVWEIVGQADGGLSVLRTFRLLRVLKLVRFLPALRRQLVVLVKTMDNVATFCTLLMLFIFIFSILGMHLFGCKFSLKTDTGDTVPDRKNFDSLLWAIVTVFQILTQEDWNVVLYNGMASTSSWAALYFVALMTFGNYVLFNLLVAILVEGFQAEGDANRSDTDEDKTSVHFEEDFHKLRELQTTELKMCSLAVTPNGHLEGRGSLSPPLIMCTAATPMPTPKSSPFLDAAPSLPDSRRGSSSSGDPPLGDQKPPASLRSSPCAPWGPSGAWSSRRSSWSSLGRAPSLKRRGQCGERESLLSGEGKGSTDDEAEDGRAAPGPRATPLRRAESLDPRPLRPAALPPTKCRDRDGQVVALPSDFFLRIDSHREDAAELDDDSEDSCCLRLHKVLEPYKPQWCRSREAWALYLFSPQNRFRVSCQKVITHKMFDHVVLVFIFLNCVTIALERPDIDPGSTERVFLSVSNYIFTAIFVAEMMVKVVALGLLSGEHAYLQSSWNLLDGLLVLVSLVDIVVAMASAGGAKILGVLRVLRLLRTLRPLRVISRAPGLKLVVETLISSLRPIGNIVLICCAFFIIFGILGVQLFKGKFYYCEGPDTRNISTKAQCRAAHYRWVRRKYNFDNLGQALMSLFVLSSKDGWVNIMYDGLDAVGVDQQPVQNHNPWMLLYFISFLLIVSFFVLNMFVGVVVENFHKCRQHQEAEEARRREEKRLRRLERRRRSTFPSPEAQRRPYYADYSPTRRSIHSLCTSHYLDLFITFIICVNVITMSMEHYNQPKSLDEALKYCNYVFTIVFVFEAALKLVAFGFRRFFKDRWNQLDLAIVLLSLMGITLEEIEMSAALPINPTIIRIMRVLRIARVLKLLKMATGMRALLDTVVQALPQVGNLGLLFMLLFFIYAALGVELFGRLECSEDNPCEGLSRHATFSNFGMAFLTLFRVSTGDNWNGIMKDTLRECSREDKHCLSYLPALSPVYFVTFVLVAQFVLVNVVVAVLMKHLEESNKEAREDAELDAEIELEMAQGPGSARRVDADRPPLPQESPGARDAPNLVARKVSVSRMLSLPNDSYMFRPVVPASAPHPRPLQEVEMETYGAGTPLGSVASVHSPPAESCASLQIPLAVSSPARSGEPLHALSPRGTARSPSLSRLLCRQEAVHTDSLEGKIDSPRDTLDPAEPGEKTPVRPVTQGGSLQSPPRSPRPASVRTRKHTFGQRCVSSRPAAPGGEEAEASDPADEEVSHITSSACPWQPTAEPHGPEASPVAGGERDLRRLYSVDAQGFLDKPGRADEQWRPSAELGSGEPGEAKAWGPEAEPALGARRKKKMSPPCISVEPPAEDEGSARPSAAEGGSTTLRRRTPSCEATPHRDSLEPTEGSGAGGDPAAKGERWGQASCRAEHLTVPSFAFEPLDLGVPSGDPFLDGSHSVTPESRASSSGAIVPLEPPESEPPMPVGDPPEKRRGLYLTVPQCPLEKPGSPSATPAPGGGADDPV
With NCCCC[C@@H]1NC(=O)[C@H](CCC(=O)O)NC(=O)c2cc([N+](=O)[O-])cc(I)c2NCC[C@@H](C(N)=O)NC1=O the B-score was 0.612 (inactive).
For CCCCCCc1cc2cc(-c3nnc(-c4ccccc4)o3)c(=O)oc2cc1O, the B-score was -8.89 (active).
In the case of CCn1c(SCC(=O)Nc2nc3ccc(OC)cc3s2)nnc1-c1ccoc1C, the B-score was -3.69 (inactive).
N#Cc1nc(-c2ccc(OCc3ccccc3)cc2)oc1NCCCN1CCOCC1 was tested, and the B-score was -0.428 (inactive).
For Clc1ccc(Cn2ncc3c(NCc4cccnc4)ncnc32)cc1, the B-score was -4.69 (active).
With O=C(N/N=C\c1cccc(Br)c1)c1ccccc1-n1cccc1 the B-score was -6.5 (active).
FC(F)(F)c1cc(C(F)(F)F)c2ccc(N3CCN(c4ccccc4)CC3)nc2n1 was tested, and the B-score was -0.29 (inactive).
COc1ccccc1C(=O)Nc1ccc(NC(=O)c2ccco2)c(C)c1 was tested, and the B-score was -5.24 (active).
For CCC(C)NC(=O)c1c(N)n(/N=C/c2cccs2)c2nc3ccccc3nc12 (configuration not stated), the B-score was -0.663 (inactive).
In the case of CC(=O)N1CCN(C(=O)Nc2cccc(C(F)(F)F)c2)CC1, the B-score was 0.454 (inactive).
In the case of O=C(O)C1CC=C(Cl)CC1C(=O)NCc1ccccc1 (configuration not stated), the B-score was 0.671 (inactive).
With COc1ccc(C2/C=C\CN(S(=O)(=O)c3cccs3)CC(=O)N2Cc2ccc(F)cc2)cc1 (configuration not stated) the B-score was -1.93 (inactive).
Cc1[nH]n(-c2ccc(Cl)cc2)c(=O)c1/C=N/n1c(C)nc2ccccc2c1=O was tested, and the B-score was -2.58 (inactive).
With O=S(=O)(O)c1nc2ccccc2n1Cc1ccc(Cl)cc1 the B-score was -0.194 (inactive).
COC(=O)c1ccc(C2C(Oc3ccccc3C)C(=O)N2CCc2ccc(OC)c(OC)c2)cc1 (configuration not stated) was tested, and the B-score was -2.96 (inactive).
In the case of O=C1CC2(CCCC2)Oc2ccc(Cl)cc21, the B-score was -0.0281 (inactive).
For CCOC(=O)CSc1nc2c(sc(=S)n2CCc2ccccc2)c(=O)n1Cc1ccco1, the B-score was -3.99 (inactive).
In the case of COc1cccc(Nc2nnc(SCC(=O)N3CC(C)OC(C)C3)s2)c1 (configuration not stated), the B-score was -4.05 (active).
With COC(=O)C1C(=O)NCC1c1ccc(OC)cc1 (configuration not stated) the B-score was 0.134 (inactive).
For O=C(CC(Cc1ccccc1)C(=O)O)NCCc1ccc2c(c1)OCO2 (configuration not stated), the B-score was -0.225 (inactive).
With O=C(C1=C[C@H](c2ccc(C(F)(F)F)cc2)C[C@H](OCc2ccc(CO)cc2)O1)N1CCN(Cc2ccccc2)CC1 the B-score was -0.906 (inactive).
For CNC(=O)c1[nH]cnc1C(=O)N[C@@H](CC(C)C)C(=O)OCc1ccccc1, the B-score was -0.016 (inactive).
With COc1ccc(NS(=O)(=O)c2ccc(NC(=S)NC(=O)CC(C)C)cc2)cc1 the B-score was -2.74 (inactive).
For COC(=O)c1cc(Cl)c(NC(=O)c2ccco2)cc1OC, the B-score was -0.41 (inactive).
C#CCN(N(C)c1ncc(C(F)(F)F)cc1Cl)S(=O)(=O)c1ccc2ccccc2c1 was tested, and the B-score was -1.26 (inactive).
With O=C(Cc1ccc(S(=O)(=O)N2CCOCC2)s1)NCCC(c1ccccc1)c1ccccc1 the B-score was -6.74 (active).
In the case of Cc1cc(N2C(=O)C(=O)/C(=C(/O)c3ccc(Cl)cc3)C2c2cccc(Br)c2)no1 (configuration not stated), the B-score was -7.89 (active).
In the case of CCCCNC(=S)NNC(=O)c1cc(C)on1, the B-score was 0.531 (inactive).
CC(C)=CCc1c(O)c(CC=C(C)C)c2occ(-c3ccc(O)cc3)c(=O)c2c1O was tested, and the B-score was -0.844 (inactive).
With CCCc1[nH]nc2c1C(c1ccc(Br)s1)C(C#N)=C(N)O2 (configuration not stated) the B-score was 0.903 (inactive).
With CCOc1ccc(N(CC(=O)NCc2ccc(OC)cc2)S(=O)(=O)c2c(C)noc2C)cc1 the B-score was 0.15 (inactive).
For COC(=O)CCCC1=CC2=CC(=O)C(C)(OC(=O)c3cccs3)C(=O)C2=CN1CC1CC1 (configuration not stated), the B-score was 1.17 (inactive).
With CC(C)(C)CN1C(=O)C(=O)NC[C@H]1Cc1cccc2ccccc12 the B-score was 0.844 (inactive).
Cc1ccc(C)n1C(Cc1ccccc1)C(=O)O (configuration not stated) was tested, and the B-score was 1.91 (inactive).
With c1ccc(-c2ccnc3nc(-n4cccc4)nn23)cc1 the B-score was 0.354 (inactive).
In the case of O=C(Nc1ccccc1)O/N=C1\CCCCC1c1ccc([N+](=O)[O-])cc1[N+](=O)[O-] (configuration not stated), the B-score was -1.88 (inactive).
COc1ccc(C(=O)CN2C(=O)NC(C)(c3ccc(C)cc3)C2=O)cc1OC (configuration not stated) was tested, and the B-score was -0.586 (inactive).
With Cc1ccc(C(=O)Nc2ccc3c(c2)OCO3)cc1S(=O)(=O)N1CCCCC1 the B-score was -5.28 (active).
In the case of COc1ccc(CCN(C)C(=O)C2CCCN(Cc3ccc(OC)c(OC)c3)C2)cc1OC (configuration not stated), the B-score was -0.0096 (inactive).
In the case of CCOC(=O)C[C@H]1c2ccc(C(F)(F)F)cc2S(=O)(=O)N1c1ccccc1, the B-score was -2.6 (inactive).
In the case of Cc1cc(NC(=O)CCC(=O)N(CC(=O)NCC2CCCO2)c2ccccc2C)no1 (configuration not stated), the B-score was 0.22 (inactive).
For COc1ccccc1NC(=O)CSc1nnc(Cn2nnc(-c3ccccc3)n2)n1-c1ccccc1, the B-score was -7.2 (active).
With Cc1cccc(N2CCN(C(c3ccc(N(C)C)cc3)c3nnnn3C(C)(C)C)CC2)c1C (configuration not stated) the B-score was -3.44 (inactive).
In the case of CCOc1cc(-c2noc(CCC(=O)N3CCOCC3)n2)ccc1OC, the B-score was 0.164 (inactive).
In the case of Cc1onc(-c2ccccc2Cl)c1C(=O)OCC(=O)c1ccccc1, the B-score was -0.332 (inactive).
For C#CCOCCOCCOCCNc1nc(N2CCN(C(=O)[C@H](CCC(=O)O)n3cc(C(N)CO)nn3)CC2)nc(N2CCN(C(=O)[C@H](CCCCN)n3cc(C(N)CC(C)C)nn3)CC2)n1 (some centres not stated), the B-score was -1.41 (inactive).
With O=C1c2ccccc2S(=O)(=O)N1CC(O)Cn1c2ccccc2c2ccccc21 (configuration not stated) the B-score was -5.05 (active).
In the case of CC(C)(C)n1nnnc1C(c1ccc(F)cc1)N1CCN(Cc2ccc3c(c2)OCO3)CC1 (configuration not stated), the B-score was -3.16 (inactive).
With O=C(Nc1nnc(CCOCCOCCc2nnc(NC(=O)c3ccco3)s2)s1)c1ccco1 the B-score was 0.766 (inactive).
CCCCC(=O)Nc1nc(C)c(-c2csc(Nc3ccc(Cl)cc3)n2)s1 was tested, and the B-score was 0.015 (inactive).
For CCS(=O)(=O)n1nc(-c2ccccc2)nc1SCc1ccccc1, the B-score was -3.19 (active).
For CCOC(=O)CN1C(=O)N[C@@H](c2ccc(Br)cc2)C(C(C)=O)=C1C, the B-score was 1.08 (inactive).
For CC1=NN(Cc2ccccc2)C(=O)/C1=C/c1ccc(N(C)C)cc1, the B-score was -2.13 (inactive).
COc1ccc2c(c1)SC(C)CC2=O (configuration not stated) was tested, and the B-score was -0.0138 (inactive).
In the case of COc1ccc(C(=O)Nc2ncc3c(n2)-c2ccccc2CC3)cc1, the B-score was 0.00103 (inactive).
In the case of O=C(NCC1CC1)c1onc(CSc2ccccc2)c1C(=O)NCC1CC1, the B-score was -1.14 (inactive).
For CC(N=Cc1nc(-c2ccccc2)oc1O)c1ccccc1 (configuration not stated), the B-score was -4.84 (active).
O=C(CSCc1ccc([N+](=O)[O-])cc1)Nc1cccc(C(=O)Nc2ccccc2C(=O)O)c1 was tested, and the B-score was -1.32 (inactive).
With CC(C)C[C@H](CO)Nc1nc(N(C)c2cccc(Cl)c2)c2ncn(C(C)C)c2n1 the B-score was -3.33 (active).
Cc1nn(C)c(Oc2ccc(Cl)cc2)c1C=O was tested, and the B-score was -0.0899 (inactive).
O=C(CCCn1c(SCC(=O)c2ccc(F)cc2)nc2ccccc2c1=O)NCc1ccco1 was tested, and the B-score was -2.82 (inactive).
For CCOc1cccc(C(=O)Nc2cnn(Cc3ccccc3)c2)c1, the B-score was -0.985 (inactive).
With O=C(CSCc1ccc([N+](=O)[O-])cc1)NCCSCc1ccccc1 the B-score was -6.39 (active).
In the case of CCOC(=O)/C(=C\c1ccc([N+](=O)[O-])cc1)C(=O)c1cc(C(C)=O)c(Nc2ccccc2)s1, the B-score was 0.717 (inactive).
For CCN(CC)S(=O)(=O)c1ccc(N(C)Cc2ccc(C(F)(F)F)cc2)nc1, the B-score was -5.7 (active).
For O=C(CN1CCN(C2CCCCC2)CC1)Nc1ccccc1N1CCCCC1, the B-score was -0.124 (inactive).
With Cc1nc(C(=O)Nc2ccc(Cl)cc2)sc1C1(C)CC(c2ccccc2)=NO1 (configuration not stated) the B-score was 0.201 (inactive).
O=c1c2ccccc2c(-c2ccc(Br)cc2)nn1Cc1ccccc1 was tested, and the B-score was 0.372 (inactive).
With Cc1ccc(C)c(N(CC(=O)NCc2ccco2)C(=O)CCC(=O)Nc2ccccn2)c1 the B-score was -2.66 (inactive).
In the case of N#CC1=C(N)N(c2ccc(F)cc2)C(=O)C1, the B-score was -0.201 (inactive).
In the case of O=C(CSC1=Nc2ccccc2C2=NC(CC(=O)NCc3ccco3)C(=O)N12)NCc1ccco1 (configuration not stated), the B-score was 0.442 (inactive).
In the case of COC(=O)C1=C(C(=O)OC)[C@@H]2N(C)c3ccccc3[C@@]23C[C@@H](C(=O)OC)N(C(=O)c2ccco2)C3=N1, the B-score was 0.92 (inactive).
With COC(=O)c1cc(OC)ccc1-c1ccc(OC)cc1 the B-score was 0.191 (inactive).
In the case of COc1ccccc1NC(=O)CC(NCCN(C)C)C(=O)O (configuration not stated), the B-score was -0.277 (inactive).
For CC[C@@H](C)[C@@H](C(=O)N1CCN(C(=O)OC(C)(C)C)CC1)n1cc(CCC(=O)O)nn1, the B-score was 1.09 (inactive).
CC(=O)C1=C(C)NC(C)=C(C(C)=O)C1c1cn(-c2ccccc2)nc1-c1cccs1 was tested, and the B-score was -3.89 (active).
For C=CCOC(=O)C1=C(C)NC(C)=C(C(=O)OCC=C)C1c1cccs1, the B-score was -3.25 (inactive).
For Cc1nc(-c2ccc(Cl)cc2)sc1C1(C)CC(c2ccccc2F)=NO1 (configuration not stated), the B-score was 1.15 (inactive).
In the case of C#CCCOC(=O)N1C2=NC(C(=O)OC)=C(C(=O)OC)[C@@H]3N(C)c4ccc(OC)cc4[C@]23C[C@H]1C(=O)OC, the B-score was 0.061 (inactive).
N#Cc1nc(COc2ccc(-c3ccccc3)cc2)oc1NCc1cccnc1 was tested, and the B-score was -1.76 (inactive).
With COc1cccc(-c2nnc(SCCOc3ccc4c(C)cc(=O)oc4c3)o2)c1 the B-score was 1.22 (inactive).
For CCCCn1c(CCCNC(=O)CC)nc2ccccc21, the B-score was 1.14 (inactive).
In the case of Clc1ccc(COn2c(-c3ccc(Cl)cc3Cl)nc3ncccc32)cc1, the B-score was -5.63 (active).
With Cc1ccc(SCCN2C(=O)NC(C)(C)C2=O)cc1 the B-score was 0.269 (inactive).
For CCOC(=O)c1ccc(N2C(=O)CC(N(C)Cc3ccccc3)C2=O)cc1 (configuration not stated), the B-score was 0.0731 (inactive).
For CCOc1ccc(C(C)C)cc1S(=O)(=O)n1nc(C)cc1C, the B-score was -4.23 (active).
With O=C(COc1ccccc1)NCCc1nc2ccccc2[nH]1 the B-score was 0.299 (inactive).
For O=C(CSc1nc2ccccc2o1)N1CCN(c2ccccc2)CC1, the B-score was -0.102 (inactive).
For c1ccc(-n2nnnc2NC2CCCCCC2)cc1, the B-score was 0.00228 (inactive).
In the case of CCn1c(CSc2ncccn2)nnc1SCC(=O)N1c2ccccc2CC1C (configuration not stated), the B-score was 0.0736 (inactive).
C#CCNC(=O)[C@H](Cc1ccc(C(=O)c2ccccc2)cc1)NC(=O)OC(C)(C)C was tested, and the B-score was 0.229 (inactive).
With CC(=O)NC(Cc1c[nH]c2ccccc12)C(=O)O (configuration not stated) the B-score was 1.52 (inactive).
